Source: PubChem BioAssay (EPA / NIEHS)
Activity calls are given as the source filed them. Rule for the calls: active = hit-call score of the fitted dose curve at least 0.9, where 1 is the maximum; inactive = score below 0.9.

Columns and labels:
Conditions in all cases: mRNA level, 48 h; actives raise or lower the signal
[1] = read-out: Interleukin 6 (IL6), IL6 (gene 3569); assay: LTEA_HepaRG_IL6: Life Technologies and Expression Analysis (LTEA) Assay for Interleukin 6 (IL6) using HepaRG (AID 2283509)
Method in brief: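 HepaRG cells exposed in duplicate for 48 h to eight half-log concentrations, top 100 uM, in 0.5% DMSO serum-free induction medium. mRNA measured by qRT-PCR, normalized to ACTB, GAPDH and POLR2A. Bidirectional fit versus DMSO.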

[2] = read-out: Interleukin 6 Receptor (IL6R), IL6R (gene 3570); assay: LTEA_HepaRG_IL6R: Life Technologies and Expression Analysis (LTEA) Assay for Interleukin 6 Receptor (IL6R) using HepaRG (AID 2283510)
Method in brief: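 Concentration-response in human liver HepaRG cells: eight concentrations from 100 uM downward by half-logs, 48 h exposure, 0.5% DMSO vehicle. IL6R mRNA change measured by qRT-PCR and fitted in both directions relative to vehicle.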

[3] = read-out: Potassium channel subfamily K member 1 (KCNK1), KCNK1 (gene 3775); assay: LTEA_HepaRG_KCNK1: Life Technologies and Expression Analysis (LTEA) Assay for Potassium channel subfamily K member 1 (KCNK1) using HepaRG (AID 2283511)
Method in brief: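 Differentiated HepaRG cells, 48 h exposure in serum-free induction medium with 0.5% DMSO; 8 concentrations, half-log from 100 uM, duplicate. KCNK1 mRNA by qRT-PCR, normalized to ACTB, GAPDH, POLR2A; bidirectional fit vs DMSO.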

[4] = read-out: Keratin 19 (KRT19), KRT19 (gene 3880); assay: LTEA_HepaRG_KRT19: Life Technologies and Expression Analysis (LTEA) Assay for Keratin 19 (KRT19) using HepaRG (AID 2283512)
Method in brief: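 KRT19 transcript measured by TaqMan qRT-PCR, referenced to three housekeeping genes, after HepaRG cells received test chemicals for 48 h. Eight half-log concentrations, top 100 uM, 0.5% DMSO vehicle; increases and decreases both fitted.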

[5] = read-out: JUN Transcription Factor, JUN (gene 3725); assay: LTEA_HepaRG_JUN: Life Technologies and Expression Analysis (LTEA) Assay for JUN Transcription Factor using HepaRG (AID 2283513)
Method in brief: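 Human HepaRG liver cells receive test chemicals in 0.5% DMSO for 48 h across an eight-point range topping at 100 uM. Expression changes in JUN are scored in both directions against the DMSO vehicle.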

[6] = read-out: Lipase C (LIPC), LIPC (gene 3990); assay: LTEA_HepaRG_LIPC: Life Technologies and Expression Analysis (LTEA) Assay for Lipase C (LIPC) using HepaRG (AID 2283514)
Method in brief: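 HepaRG cells, 48 h after plating, treated in duplicate for 48 h in serum-free induction medium over 8 half-log concentrations from 100 uM, 0.5% DMSO. LIPC mRNA by TaqMan qRT-PCR normalized to ACTB/GAPDH/POLR2A; bidirectional fit versus DMSO.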

[7] = read-out: Lipoprotein lipase (LPL), LPL (gene 4023); assay: LTEA_HepaRG_LPL: Life Technologies and Expression Analysis (LTEA) Assay for Lipoprotein lipase (LPL) using HepaRG (AID 2283515)
Method in brief: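 Differentiated HepaRG cells, plated 48 h, then exposed 48 h in serum-free induction medium to 8 concentrations (top 100 uM, half-log steps) in 0.5% DMSO, duplicate. LPL mRNA measured by qRT-PCR, normalized to ACTB, GAPDH and POLR2A.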

[8] = read-out: MicroRNA 122 (MIR122), gene 406906; assay: LTEA_HepaRG_MIR122: Life Technologies and Expression Analysis (LTEA) Assay for MicroRNA 122 (MIR122) using HepaRG (AID 2283516); note: the transcript read is the microRNA miR-122
Method in brief: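 HepaRG, 48 h exposure, 8-pt half-log from 100 uM, 0.5% DMSO; TaqMan qRT-PCR; bidirectional fit vs DMSO.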

[9] = read-out: matrix metalloproteinase-10 (MMP10), MMP10 (gene 4319); assay: LTEA_HepaRG_MMP10: Life Technologies and Expression Analysis (LTEA) Assay for matrix metalloproteinase-10 (MMP10) using HepaRG (AID 2283517)
Method in brief: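 Differentiated HepaRG cells in serum-free induction medium exposed 48 h in duplicate to 8-point half-log series up to 100 uM in 0.5% DMSO. mRNA quantified by qRT-PCR, normalised to ACTB, GAPDH, POLR2A; bidirectional fit versus DMSO.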

[10] = read-out: MYC, MYC (gene 4609); assay: LTEA_HepaRG_MYC: Life Technologies and Expression Analysis (LTEA) Assay for MYC using HepaRG (AID 2283518)
Method in brief: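 MYC transcript changes, up or down relative to 0.5% DMSO, from TaqMan qRT-PCR normalized to three housekeeping genes. Human HepaRG cultures received chemicals for 48 h at eight half-log concentrations up to 100 uM, in duplicate.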

[11] = read-out: matrix metalloproteinase-3 (MMP3), MMP3 (gene 4314); assay: LTEA_HepaRG_MMP3: Life Technologies and Expression Analysis (LTEA) Assay for matrix metalloproteinase-3 (MMP3) using HepaRG (AID 2283519)
Method in brief: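 HepaRG cells (~100,000/well) in serum-free induction medium were dosed in duplicate for 48 h with an 8-point half-log series from 100 uM, 0.5% DMSO. MMP3 mRNA was quantified by Fluidigm TaqMan qRT-PCR, normalized to three housekeeping genes.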

[12] = read-out: Paternally Expressed 10 (PEG10), PEG10 (gene 23089); assay: LTEA_HepaRG_PEG10: Life Technologies and Expression Analysis (LTEA) Assay for Paternally Expressed 10 (PEG10) using HepaRG (AID 2283520)
Method in brief: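 Chemicals tested on HepaRG cells for 48 h, highest concentration 100 uM. PEG10 expression assessed by qRT-PCR relative to DMSO control.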

[13] = read-out: Protein phosphatase 2A (PPP2R4), PTPA (gene 5524); assay: LTEA_HepaRG_PPP2R4: Life Technologies and Expression Analysis (LTEA) Assay for Protein phosphatase 2A (PPP2R4) using HepaRG (AID 2283522)
Method in brief: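 Gene-expression endpoint in HepaRG hepatic cells: 48 h treatment across eight half-log concentrations up to 100 uM in 0.5% DMSO. PPP2R4 mRNA by qRT-PCR, normalized to three endogenous control genes.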

[14] = read-out: Phosphatase and tensin (PTEN), PTEN (gene 5728); assay: LTEA_HepaRG_PTEN: Life Technologies and Expression Analysis (LTEA) Assay for Phosphatase and tensin (PTEN) using HepaRG (AID 2283523)
Method in brief: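 HepaRG cells, 48 h after plating, exposed in duplicate for 48 h in serum-free induction medium to 8 half-log concentrations up to 100 uM (0.5% DMSO). PTEN mRNA by qRT-PCR, normalized to ACTB, GAPDH, POLR2A; bidirectional fit versus DMSO.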

[15] = read-out: solute carrier (SLC22A1), SLC22A1 (gene 6580); assay: LTEA_HepaRG_SLC22A1: Life Technologies and Expression Analysis (LTEA) Assay for solute carrier (SLC22A1) using HepaRG (AID 2283524)
Method in brief: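 Differentiated human HepaRG cells in serum-free induction medium, exposed 48 h in duplicate to 8-point half-log series from 100 µM top in 0.5% DMSO. SLC22A1 mRNA by TaqMan qRT-PCR normalized to ACTB, GAPDH, POLR2A; bidirectional fit versus DMSO.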

[16] = read-out: Pyruvate Dehydrogenase Kinase 4 (PDK4), PDK4 (gene 5166); assay: LTEA_HepaRG_PDK4: Life Technologies and Expression Analysis (LTEA) Assay for Pyruvate Dehydrogenase Kinase 4 (PDK4) using HepaRG (AID 2283525)
Method in brief: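 HepaRG cells plated 48 h, then switched to serum-free induction medium and exposed in duplicate for 48 h to 8 half-log concentrations from 100 uM in 0.5% DMSO. PDK4 mRNA measured by qRT-PCR, normalized to ACTB, GAPDH and POLR2A; bidirectional fit versus DMSO.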

[17] = read-out: NAD(P)H dehydrogenase [quinone] 1 (NQO1), NQO1 (gene 1728); assay: LTEA_HepaRG_NQO1: Life Technologies and Expression Analysis (LTEA) Assay for NAD(P)H dehydrogenase [quinone] 1 (NQO1) using HepaRG (AID 2283526)
Method in brief: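 Human HepaRG hepatic cells received chemicals for 48 h in serum-free induction medium with 0.5% DMSO, up to 100 uM. Expression was assessed by TaqMan qRT-PCR against housekeeping controls and fitted bidirectionally against DMSO.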

[18] = read-out: Nuclear factor erythroid 2-related factor 2 (Homo sapiens) (UniProt Q16236); assay: LTEA_HepaRG_NFE2L2: Life Technologies and Expression Analysis (LTEA) Assay for Nuclear factor erythroid 2-related factor 2 (NFE2L2) Transcription Factor using HepaRG (AID 2283527);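 note: TaqMan qRT-PCR transcript level normalised to ACTB GAPDH and POLR2A housekeeping genes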
Method in brief: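 Differentiated human HepaRG cells, serum-free induction medium, exposed 48 h in duplicate to eight half-log concentrations up to 100 uM in 0.5% DMSO. NFE2L2 mRNA by Fluidigm TaqMan qRT-PCR, normalised to ACTB, GAPDH, POLR2A; bidirectional change versus DMSO.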

[19] = read-out: succinate dehydrogenase complex iron sulfur subunit B (SDHB), SDHB (gene 6390); assay: LTEA_HepaRG_SDHB: Life Technologies and Expression Analysis (LTEA) Assay for succinate dehydrogenase complex iron sulfur subunit B (SDHB) using HepaRG (AID 2283528)
Method in brief: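 A human HepaRG culture in serum-free induction medium received test chemicals for 48 h over an eight-point range capped at 100 uM. SDHB expression change was quantified by qRT-PCR.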

[20] = read-out: Signal transducer and activator of transcription 3 (Homo sapiens) (UniProt P40763); assay: LTEA_HepaRG_STAT3: Life Technologies and Expression Analysis (LTEA) Assay for Signal transducer and activator of transcription (STAT3) using HepaRG (AID 2283529)
Method in brief: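 Differentiated HepaRG cells, serum-free induction medium, dosed 48 h in duplicate, 8 half-log concentrations from 100 uM in 0.5% DMSO. STAT3 mRNA by qRT-PCR, normalised to ACTB, GAPDH, POLR2A; bidirectional fit versus DMSO.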

Measured: outcome

Signal transducer and activator of transcription 3 (Homo sapiens), sequence (P40763 whole entry, looked up): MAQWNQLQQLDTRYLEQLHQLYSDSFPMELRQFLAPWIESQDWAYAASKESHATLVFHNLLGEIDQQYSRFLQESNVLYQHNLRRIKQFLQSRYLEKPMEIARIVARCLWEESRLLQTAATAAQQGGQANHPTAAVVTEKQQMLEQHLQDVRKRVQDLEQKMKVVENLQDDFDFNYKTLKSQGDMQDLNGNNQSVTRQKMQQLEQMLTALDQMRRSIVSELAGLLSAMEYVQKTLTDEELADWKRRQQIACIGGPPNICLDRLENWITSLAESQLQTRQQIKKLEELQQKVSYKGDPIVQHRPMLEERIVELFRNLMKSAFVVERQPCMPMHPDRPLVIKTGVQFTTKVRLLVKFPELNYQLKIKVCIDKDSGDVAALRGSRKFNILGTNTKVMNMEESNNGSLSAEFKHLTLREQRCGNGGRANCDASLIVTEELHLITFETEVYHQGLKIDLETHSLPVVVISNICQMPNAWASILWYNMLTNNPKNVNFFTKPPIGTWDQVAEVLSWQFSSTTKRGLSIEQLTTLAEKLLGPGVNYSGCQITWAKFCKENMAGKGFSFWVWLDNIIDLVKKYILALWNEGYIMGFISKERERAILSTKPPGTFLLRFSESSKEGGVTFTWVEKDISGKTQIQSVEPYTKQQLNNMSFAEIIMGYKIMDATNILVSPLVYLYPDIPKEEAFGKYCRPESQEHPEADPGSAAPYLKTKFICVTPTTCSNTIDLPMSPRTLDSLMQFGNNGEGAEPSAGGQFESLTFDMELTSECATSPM
Nuclear factor erythroid 2-related factor 2 (Homo sapiens), sequence (Q16236 whole entry, looked up): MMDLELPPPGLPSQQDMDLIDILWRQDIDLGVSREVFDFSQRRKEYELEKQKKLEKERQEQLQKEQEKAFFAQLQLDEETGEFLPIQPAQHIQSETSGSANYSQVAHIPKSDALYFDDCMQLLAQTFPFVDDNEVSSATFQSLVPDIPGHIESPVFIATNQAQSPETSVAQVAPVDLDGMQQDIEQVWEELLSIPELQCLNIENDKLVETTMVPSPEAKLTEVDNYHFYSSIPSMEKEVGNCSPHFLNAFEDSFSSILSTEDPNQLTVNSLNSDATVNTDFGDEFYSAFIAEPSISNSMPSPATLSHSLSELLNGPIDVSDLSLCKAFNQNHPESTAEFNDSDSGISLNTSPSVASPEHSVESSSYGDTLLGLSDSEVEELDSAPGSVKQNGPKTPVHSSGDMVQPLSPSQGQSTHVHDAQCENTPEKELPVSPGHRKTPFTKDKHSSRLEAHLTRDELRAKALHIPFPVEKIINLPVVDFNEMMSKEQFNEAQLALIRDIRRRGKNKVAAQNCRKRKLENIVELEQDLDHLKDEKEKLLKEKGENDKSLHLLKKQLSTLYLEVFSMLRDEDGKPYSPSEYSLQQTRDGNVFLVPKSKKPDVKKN

CCC(C)=NO
inactive: [1] | [2] | [3] | [4] | [5] | [6] | [7] | [8] | [9] | [10] | [11] | [12] | [13] | [14] | [15] | [16] | [17] | [18] | [19] | [20]
